Measurements as given in PubChem BioAssay (NCATS).
Records with an inconclusive call do not appear. A call without a number means that no potency is given here. The source made the active and inactive calls. The call rests on the fitted dose curve; in most records, active means well fitted curve in the direction sought with a large enough effect; inconclusive means small, poorly fitted or top-dose-only effect, or another doubt; inactive means no such curve, though single readings can be large; an effect the other way counts as inactive or inconclusive.

system: not listed separately; experiment: qHTS for Inhibitors of Ubiquitin-specific Protease USP2a Using CHOP2 as the Reporter: K633 Counterscreen (AID 652168); conditions: No-enzyme DiUb K48 IQF substrate fluorescence interference, kinetic; series mostly up to 57.5 µM
Method in brief: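 Cell-free interference counterscreen without USP2a: compounds pinned into enzyme-free buffer (20 mM Tris pH 8, 2 mM beta-mercaptoethanol, 0.05% Chaps), then DiUb K48-4IQF substrate added (100 nM stock); fluorescence read kinetically, Ex 525/Em 598.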

| SMILES | outcome |
| --- | --- |
| O=[S+]([O-])(NCc1nccs1)c1ccc(Nc2nc(-c3ccccc3)cs2)cc1 | inactive |
| Cc1ccc(S(=O)(=O)Nc2ccc(Br)cc2C(=O)Nc2nc(-c3ccccc3)cs2)cc1 | inactive |
| O=S(=O)(Nc1nccs1)c1ccc(Nc2nc(-c3ccccc3)cs2)cc1 | inactive |
| O=C(Nc1nc(-c2ccccc2)cs1)c1ccncc1NS(=O)(=O)c1cccc2cccnc12 | inactive |

system: not listed separately; experiment: qHTS for Inhibitors of Ubiquitin-specific Protease USP2a Using CHOP2 as the Reporter: Cytotox Assay (AID 652170); conditions: HCT116 viability, CellTiter-Glo luminescence, 72 h; series mostly up to 46.1 µM; further: nearly all actives have a fitted effect of over 70% in size; further: potency means the concentration at half of the fitted maximal effect
Method in brief: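 HCT116 human colon cancer cells, 600 per well in DMEM with 10% FBS, exposed to compounds for 72 hr at 37 deg C. ATP measured by CellTiter-Glo luminescence, normalized to DMSO cells and no-cell background.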

| SMILES | Potency |
| --- | --- |
| N#Cc1ccc(NS(=O)(=O)c2ccc(NC(=O)Cc3ccc(F)c(Cl)c3)cc2)cc1 | inactive |
| N#Cc1ccc(N[S+](=O)([O-])c2ccc(Nc3nc(-c4ccccc4)cs3)cc2)cc1 | inactive |
| NS(=O)(=O)c1ccc(Nc2nc(-c3ccccc3)cs2)cc1 | inactive |
| O=S(=O)(Nc1nccs1)c1ccc(Nc2nc(-c3ccccc3)cs2)cc1 | inactive |
| N#Cc1ccc(NS(=O)(=O)c2ccc(NC(=O)Cc3ccc(Cl)c(Cl)c3)cc2)cc1 | inactive |
| Cc1ccc(S(=O)(=O)Nc2cc3c(cc2C(=O)Nc2nc(-c4ccccc4)cs2)OCO3)cc1 | 16.6 µM (active) |
| O=C(Nc1nc(-c2ccccc2)cs1)c1ccncc1NS(=O)(=O)c1cccc2cccnc12 | inactive |

molecular target: Ubiquitin carboxyl-terminal hydrolase 2 (Homo sapiens) (UniProt O75604); experiment: qHTS for Inhibitors of Ubiquitin-specific Protease USP2a Using CHOP2 as the Reporter: K484 Substrate (AID 652173); conditions: USP2 cleavage of DiUb K48 IQF substrate, fluorescence; series mostly up to 57.5 µM;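 further: cleavage of internally quenched K48 di-ubiquitin substrate measured as rising fluorescence over time; nearly all actives have a fitted effect of over 70% in size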; further: potency means the concentration at half of the fitted maximal effect
Method in brief: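 USP2 (dispensed at 5 nM) was pinned with compounds, then DiUb K48 internally quenched fluorescent substrate (dispensed at 100 nM) was added. The buffer was 20 mM Tris pH 8, 2 mM beta-mercaptoethanol and 0.05% CHAPS. Cleavage was read kinetically as rising fluorescence, Ex 525/Em 598.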

Ubiquitin carboxyl-terminal hydrolase 2 (Homo sapiens), sequence (O75604 whole entry, looked up): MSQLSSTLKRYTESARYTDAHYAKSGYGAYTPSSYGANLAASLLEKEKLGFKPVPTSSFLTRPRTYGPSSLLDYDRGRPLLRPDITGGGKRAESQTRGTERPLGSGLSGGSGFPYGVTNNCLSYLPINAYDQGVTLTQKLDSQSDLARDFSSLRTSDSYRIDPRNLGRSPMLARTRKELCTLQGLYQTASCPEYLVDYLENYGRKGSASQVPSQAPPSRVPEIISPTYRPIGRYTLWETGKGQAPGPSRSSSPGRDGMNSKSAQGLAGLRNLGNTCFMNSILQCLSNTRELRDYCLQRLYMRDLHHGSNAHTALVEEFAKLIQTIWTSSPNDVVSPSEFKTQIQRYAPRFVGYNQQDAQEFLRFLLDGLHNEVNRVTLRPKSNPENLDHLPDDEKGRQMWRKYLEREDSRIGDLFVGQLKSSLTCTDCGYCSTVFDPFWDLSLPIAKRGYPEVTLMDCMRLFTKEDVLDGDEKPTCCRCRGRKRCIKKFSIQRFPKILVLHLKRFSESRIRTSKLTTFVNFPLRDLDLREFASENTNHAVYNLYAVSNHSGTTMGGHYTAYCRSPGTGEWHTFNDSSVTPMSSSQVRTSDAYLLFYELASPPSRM

| SMILES | Potency |
| --- | --- |
| O=[S+]([O-])(NCc1nccs1)c1ccc(Nc2nc(-c3ccccc3)cs2)cc1 | inactive |
| N#Cc1ccc(NS(=O)(=O)c2ccc(NC(=O)Cc3ccc(F)c(Cl)c3)cc2)cc1 | 24.3 µM (active) |
| N#Cc1ccc(N[S+](=O)([O-])c2ccc(Nc3nc(-c4ccccc4)cs3)cc2)cc1 | inactive |
| NS(=O)(=O)c1ccc(Nc2nc(-c3ccccc3)cs2)cc1 | 21.7 µM (active) |
| Cc1ccc(S(=O)(=O)Nc2ccc(Br)cc2C(=O)Nc2nc(-c3ccccc3)cs2)cc1 | 0.968 µM (active) |
| O=S(=O)(Nc1nccs1)c1ccc(Nc2nc(-c3ccccc3)cs2)cc1 | inactive |
| N#Cc1ccc(NS(=O)(=O)c2ccc(NC(=O)Cc3ccc(Cl)c(Cl)c3)cc2)cc1 | 7.69 µM (active) |
| Cc1ccc(S(=O)(=O)Nc2cc3c(cc2C(=O)Nc2nc(-c4ccccc4)cs2)OCO3)cc1 | 1.37 µM (active) |
| O=C(Nc1nc(-c2ccccc2)cs1)c1ccncc1NS(=O)(=O)c1cccc2cccnc12 | 7.69 µM (active) |
